High-throughput results from PubChem BioAssay.
Shown are actives, neighbours in structure and some others; about 8.9% of the full set was active somewhere.
NPSR antag: blocks cAMP signaling of the human neuropeptide S receptor; Q6W5P4; CHO-NPSR cells, cAMP TR-FRET, antagonist mode; Potency, µM (doses to about 38.3 µM), for inactives: top-dose activity change, negative = inhibition, most hits filed as inhibitors; actives 1% (n = 220,000); also: potency is read from the fitted curve at half-maximal effect; nearly all actives have a fitted effect of over 50% in size
HPGD inh: HPGD (human) dehydrogenase inhibition. AID 894. P15428. actives 4.3% (n = 150,000). Potency, µM, for the others: at the highest dose activity change, negative = inhibition, usual class: inhibitors. purified HPGD, NADH fluorescence kinetic, PGE2 substrate; active = well fitted inhibition curve with a large enough effect, not every such curve was filed as active; inconclusive = small, poorly fitted or top-dose-only effect, or another doubt; inactive = no such curve, though single readings can be large or run the other way; also: potency is read from the fitted curve at half-maximal effect
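NADH formation kinetics: reaction with 30 uM PGE2 and 1 mM NAD+ (final), 20 nM enzyme, Tris-HCl pH 8 with Tween 20, after 15 min compound preincubation at room temperature. Fluorescence change, last versus first of five reads.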
ALDH1A1 block: blocks purified human ALDH1A1 activity; P00352; Purified ALDH1A1, NADH fluorescence, propionaldehyde substrate; Potency, µM (top dose mostly 75.3 µM), inactives show top-dose activity, negative = inhibition, actives largely listed as inhibitors; actives 7.3% (n = 220,000); active = well fitted inhibition curve with a large enough effect, not every such curve was filed as active; inconclusive = small, poorly fitted or top-dose-only effect, or another doubt; inactive = no such curve, though single readings can be large or run the other way;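 also: potency is read from the fitted curve at half-maximal effect; plate controls were no enzyme wells and a reference inhibitor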
Target sequence (P00352 whole entry, looked up): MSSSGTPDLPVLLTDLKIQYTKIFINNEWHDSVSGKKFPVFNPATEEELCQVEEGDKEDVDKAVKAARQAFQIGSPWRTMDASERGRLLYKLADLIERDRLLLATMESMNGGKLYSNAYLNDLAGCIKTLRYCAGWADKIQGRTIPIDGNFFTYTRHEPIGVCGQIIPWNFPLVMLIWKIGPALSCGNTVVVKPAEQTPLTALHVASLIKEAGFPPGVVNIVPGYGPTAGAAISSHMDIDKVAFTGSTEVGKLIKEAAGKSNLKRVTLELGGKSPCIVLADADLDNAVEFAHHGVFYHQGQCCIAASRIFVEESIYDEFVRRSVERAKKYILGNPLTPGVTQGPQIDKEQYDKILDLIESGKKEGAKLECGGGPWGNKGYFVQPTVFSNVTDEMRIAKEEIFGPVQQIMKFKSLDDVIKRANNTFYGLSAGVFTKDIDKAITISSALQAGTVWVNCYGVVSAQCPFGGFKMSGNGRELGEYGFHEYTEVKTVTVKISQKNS
IMPase Li cell: IMPase inhibition in cells with lithium potentiation; CHO-M1 cells, IP1 TR-FRET (IP-One), carbachol + lithium; Potency, µM (top dose mostly 59.4 µM), inactives show at the top dose activity, negative = IMPase inhibition, actives largely listed as inhibitors; actives 0.35% (n = 210,000);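 also: IP1 builds up when IMPase is blocked and the TR-FRET signal falls; potency is read from the fitted curve at half-maximal effect; plate controls were basal vehicle for no effect and high inhibitor control for full effect; nearly all actives have a fitted effect of over 50% in size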
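IP1 accumulation measured by competitive TR-FRET in lysed CHO-M1 cells after 30 min compound exposure at 37C, with a small lithium addition to potentiate weak responses. Hill-equation AC50 from ratio and donor-channel data.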
IMPase cell inh: membrane-permeable compound that blocks inositol monophosphatase | P97697 | CHO-M1 cells, IP1 accumulation, HTRF TR-FRET ratio | inhibition (IP1 accumulation), % at 46.1 µM | 120,000 tested, under 10 active | AID 901; active = well fitted curve in the direction sought with a large enough effect in the signal ratio, not every such curve was filed as active; inconclusive = small, poorly fitted or top-dose-only effect, or a change in a side signal; inactive = no such curve, though single readings can be large or run the other way; the % refers to the signal ratio;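 also: cells stimulated with carbachol in lithium chloride buffer; plate controls were DMSO basal wells for no effect and reference inhibitor wells for full effect; higher means more IMPase inhibition seen as more IP1 and lower FRET ratio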
Target sequence (P97697 whole entry, looked up): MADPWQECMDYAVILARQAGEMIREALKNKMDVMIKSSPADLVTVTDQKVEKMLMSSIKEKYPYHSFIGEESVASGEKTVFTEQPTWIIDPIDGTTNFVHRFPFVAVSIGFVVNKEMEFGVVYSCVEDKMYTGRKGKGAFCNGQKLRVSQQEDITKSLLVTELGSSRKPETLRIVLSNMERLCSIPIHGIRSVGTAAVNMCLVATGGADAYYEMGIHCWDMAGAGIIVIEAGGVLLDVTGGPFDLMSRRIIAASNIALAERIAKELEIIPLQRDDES
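CHO-M1 cells (CHO stably expressing M1 receptor), compound up to 46 uM final, stimulated with carbachol (50 uM as added) in buffer with 50mM LiCl, pH 7.4, 30 min at 37C. Cytosolic IP1 read by TR-FRET; AC50 from Hill fits.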
ALOX12 inhib: blocks human 12-lipoxygenase activity. actives 0.12% (n = 150,000). purified 12-hLO, xylenol orange hydroperoxide absorbance. AID 1452. Potency, µM (highest dose often 57.1 µM), for inactives: at the highest dose activity change, negative = inhibition, hits mostly inhibitors. P18054; also: potency is read from the fitted curve at half-maximal effect; nearly all actives have a fitted effect of over 55% in size
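150 nM 12hLO, 25 mM Hepes pH 7.0 + 0.01% Triton X-100; cpd preinc 15 min RT; 40 uM arachidonic acid, 30 min RT; Fe-XO 30 min; A573/A405 ratio as read-out.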
Active calls of the source: *; ? = inconclusive; · = no result given; [ ] = dose if it differs, or a comment. Unless noted, calls follow the shape of the dose curve; as a rule, active = well fitted curve in the direction sought with a large enough effect; inconclusive = small, poorly fitted or top-dose-only effect, or another doubt; inactive = no such curve, though single readings can be large; an effect the other way counts as inactive or inconclusive. Unless noted, % is scaled to controls: 0 for no effect and ±100 for the full control effect.

SMILES | NPSR antag | HPGD inh | ALDH1A1 block | IMPase Li cell | IMPase cell inh | ALOX12 inhib
CN(C)S(=O)(=O)c1ccc(NC(=O)COC(=O)C2CC3CCCC(C2)C3=O)cc1 (stereo not drawn) | 18% | · | -4% | -1% | · | ·
Cc1sc2nc(SCC(=O)N3CCCC3)[nH]c(=O)c2c1C | -26%[46.1 µM] | 18µM* | ? | 28%[38.3 µM] | 20 | 2%
Nc1ccc2c(c1)C(=O)C(=O)c1ccccc1-2 | 10µM* | 2.2µM* | 2.2µM* | 134%[38.3 µM] | ? | ?
Cc1ccc(C(=O)OCc2cn(-c3ccccc3)nn2)cc1 | -11% | · | -3% | 8% | · | ·
Cc1ccsc1C(=O)NNC(=O)C1CC=CCC1C(=O)O (stereo not drawn) | 6% | -7% | 1% | -2% | · | -1%
CCN(c1ccccc1)S(=O)(=O)c1cc(C(=O)Nc2ccccc2Cl)ccc1F | -19%[46.1 µM] | -1% | 3% | 15% | 10 | -6%
COc1ccc(-c2ccc(=O)n(Cc3cccc([N+](=O)[O-])c3)n2)cc1 | -16% | · | 0% | 6% | · | ·
O=C(NC1CCCC1)C(c1ccncc1)N(C(=O)c1csnn1)C1CCCC1 (stereo not drawn) | -14% | · | 13µM* | -1% | · | ·
CCOC(=O)c1[nH]c2ccc(OCC)cc2c1NC(=O)CN1CCN(c2ccccn2)CC1 | -18%[46.1 µM] | ? | ? | -4%[38.3 µM] | -11 | -10%
COc1ccc(S(=O)(=O)NCCCCNS(=O)(=O)c2ccc(OC)cc2)cc1 | -13%[46.1 µM] | -10% | 1.3µM* | 18%[38.3 µM] | 6 | -13%
COC(=O)c1c(NC(=O)CSc2ncnc3[nH]ncc23)sc2c1CCC2 | -13% | · | 14µM* | -8% | · | ·
Cc1ccc(C(=O)NC(=S)Nc2ccc(Oc3ccc(Cl)cc3)cc2)cc1 | ? | -10% | 18µM* | 11%[38.3 µM] | 17 | -8%
C(=N\n1cncn1)/c1ccc(N2CCOCC2)cc1 | -5%[46.1 µM] | ? | ? | -4%[38.3 µM] | -4 | -2%
C=CCN(Cc1cccc(OC)c1OC)S(=O)(=O)N(C)C | 0%[46.1 µM] | -14% | 25µM* | 2%[38.3 µM] | 7 | 10%
COC(=O)c1c(NC(NC(=O)CC(C)C)C(Cl)(Cl)Cl)sc2c1CCC2 (stereo not drawn) | ? | -2% | 1% | 6% | 9 | -4%
Clc1ccccc1CSc1ncn(-c2ccccc2)n1 | 6%[46.1 µM] | 18µM* | -3% | 12% | 7 | 2%
C(=N\n1cnnc1)/c1cn(Cc2ccccc2)c2ccccc12 | -12%[46.1 µM] | -18% | 13µM* | 0%[38.3 µM] | 6 | -4%
CCOC(=O)c1cnc2ccccc2c1Nc1cccc(C(=O)O)c1 | -58% | · | ? | 7.9µM* | · | ·
Cc1ccc(N/N=C/c2cccnc2)cc1 | 4% | -13% | ? | 5% | · | -12%
CC(OC(=O)c1ccc2ncsc2c1)C(=O)Nc1ncc(Cl)cc1Cl (stereo not drawn) | 6% | -9% | 15% | 12% | · | -3%
Cc1ccc2[nH]c(=O)c(CN(Cc3cccs3)S(=O)(=O)c3ccc4c(c3)OCCO4)cc2c1 | -35% | -28% | 25µM* | 9% | · | 0%
COc1ccc(CC(=O)Nc2nc(-c3cccnc3)cs2)cc1 | 0% | -14% | -8% | -6% | · | 2%
COc1cc(/C=N/NS(=O)(=O)c2ccc(C)cc2)ccc1OCc1ccc(C(=O)O)cc1 | 10% | · | ? | 3% | · | ·
Clc1cccc(NCc2nnc(SCc3ccc(Cl)cc3Cl)o2)c1 | -23%[46.1 µM] | -15% | -9% | 20% | 1 | -8%
Cc1ccc(-n2cccc2C(=O)NS(=O)(=O)c2ccc(C)cc2)cc1 | 8% | · | · | · | · | ·
SMILES | NPSR antag | HPGD inh | ALDH1A1 block | IMPase Li cell | IMPase cell inh | ALOX12 inhib
CCOC(=O)c1sc(N)nc1-c1ccccc1 | 8%[46.1 µM] | -27% | ? | 4% | -5 | 2%
Cc1ccc(S(=O)(=O)Oc2ccccc2/C=C2\SC(=O)NC2=O)cc1 | -39% | · | 13µM* | 8% | · | ·
Cc1cc(NC(=S)Nc2cccnc2)ccc1Br | -9% | · | 22µM* | 9% | · | ·
CC(C)(C)NC(=O)C(c1cccnc1)N(C(=O)c1csnn1)c1ccccc1 (stereo not drawn) | -17% | · | 10% | 7% | · | ·
Cc1ccc(S(=O)(=O)N2CCN(C(=O)C3Cc4ccccc4CN3C(=O)c3ccco3)CC2)cc1 (stereo not drawn) | -18%[46.1 µM] | -10% | 8.9µM* | 7%[38.3 µM] | -1 | 12%
CC(=C1C(=O)c2ccccc2C1=O)N1CCN(C/C=C/c2ccccc2)CC1 | -6%[46.1 µM] | -7% | 8.9µM* | 1%[38.3 µM] | 4 | 11%
O=C(NC(=S)Nc1ccc(S(=O)(=O)Nc2nccs2)cc1)c1ccc(F)cc1 | -2% | -23% | 18µM* | 3% | · | -24%
Cc1ccc2[nH]cc(C(=O)NCc3cccs3)c(=O)c2c1 | -28%[46.1 µM] | -8% | 16µM* | 17% | 6 | 1%
CC1(C)CC(=O)C2=C(C1)N(c1ccc(F)cc1)C(=O)NC2(C(F)(F)F)C(F)(F)F | -11%[46.1 µM] | -7% | 10µM* | 18%[38.3 µM] | 4 | -3%
Cc1ccc(Cl)c2c1NC(=O)C2(O)CC(=O)c1ccc(F)cc1 (stereo not drawn) | 3%[46.1 µM] | -4% | 5% | 8%[38.3 µM] | -3 | -8%
CCOC(=O)c1cnc(SC2CCc3ccccc3C2=O)nc1N (stereo not drawn) | -7%[46.1 µM] | 28µM* | 32µM* | 16%[38.3 µM] | -8 | -6%
COc1cccc(CN2CC(O)=C(c3nc(-c4ccc(Cl)cc4)cs3)C2=N)c1 | -29%[46.1 µM] | -24% | ? | 5.6µM* | 18 | -25%
c1ccc(Cn2nnnc2C(c2cccs2)N2CCSCC2)cc1 (stereo not drawn) | -13%[46.1 µM] | -13% | ? | 10% | -9 | 2%
CCOc1ccccc1-n1c(C)cc(C=O)c1C | -10% | · | ? | 14% | · | ·
O=C(/C=C/C=C/c1ccccc1)c1ccco1 | -16% | · | 28µM* | · | · | ·
O=C(O)/C=C/C(=O)N(Cc1ccccc1)Cc1ccco1 | 17% | -2% | 0% | -4% | -12 | 2%
Oc1ccc(NCc2ccccc2OCc2ccccc2F)cc1 | ? | -23% | 18µM* | 11%[38.3 µM] | 15 | ?
O=C(C[N+]1(CC#Cc2ccccc2)CCOCC1)c1ccccc1 | -1% | · | 4.5µM* | 15% | · | ·
CCN1CCc2c(sc(NC(=S)NC(=O)c3ccccc3)c2C#N)C1 | -4%[46.1 µM] | -27% | ? | 2%[38.3 µM] | -2 | -13%
CC(=O)N1CCC2(CC1)CCN(C(=O)Nc1cccc(F)c1)CC2 | · | -9% | 13µM* | 2% | · | 4%
NS(=O)(=O)c1ccc(NC(=S)NCc2ccc3c(c2)OCO3)cc1 | 5% | · | 22µM* | -7% | · | ·
CCOC(=O)C(=NC(C)C)NNc1cc(Cl)ccc1Cl | -9% | -9% | -18% | 13% | -4 | -17%
O=C(COC(=O)c1ccc([N+](=O)[O-])s1)NCc1ccc(F)cc1 | 9% | -1% | 7.1µM* | 4% | · | -2%
O=C(O)c1ccc(CSc2nc(-c3ccc(Cl)cc3)cc(C(F)(F)F)n2)cc1 | -26%[46.1 µM] | 13µM* | 2% | 38%[38.3 µM] | -1 | -1%
